Assay results as given in the supplement of paper PMC12067926.

Legend:
Experiment in all cases: relative growth (AUC of 72 h growth curve relative to DMSO control, dAUC) (ratio); higher = more growth (less inhibition), active = hit call of the paper
Conditions in all cases: 20 µM;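 active = growth AUC significantly below the DMSO wells by Dunnett test; inactive = the rest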
[1] = test system: Aeromonas 1 (Aeromonas sp. AE235)
Procedure, shortened: (§1)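 Whole sediment communities and bacterial isolates from Icelandic stream sediments and Silwood Park soil were brought to carrying capacity in Luria–Bertani medium. They were then diluted 1:100 into 96-well plates with each chemical at 20 µM in 1% DMSO, and A600 was recorded every hour for 72 h. The area under each growth curve, integrated by spline, was averaged across three biological replicates. This figure, divided by the mean of the DMSO controls, gives relative growth (dAUC).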

[2] = test system: Aeromonas 2 (Aeromonas sobria)
Procedure, shortened: as §1

[3] = test system: Aeromonas 3 (Aeromonas popoffii)
Procedure, shortened: as §1

[4] = test system: Argrobacterium 1 (Agrobacterium sp.)
Procedure, shortened: as §1

[5] = test system: Arthrobacter 1 (Arthrobacter humicola)
Procedure, shortened: as §1

[6] = test system: Arthrobacter 2 (Arthrobacter humicola)
Procedure, shortened: as §1

[7] = test system: Arthrobacter 3 (Arthrobacter sp.)
Procedure, shortened: as §1

Community 10 = test system: Community 10
Procedure, shortened: as §1

Community 4 = test system: Community 4
Procedure, shortened: as §1

Community 6 = test system: Community 6
Procedure, shortened: as §1

Community 7 = test system: Community 7
Procedure, shortened: as §1

Community 8 = test system: Community 8
Procedure, shortened: as §1

Community 9 = test system: Community 9
Procedure, shortened: as §1

[8] = test system: Flavobacterium 1 (Flavobacterium glaciei)
Procedure, shortened: as §1

[9] = test system: Flavobacterium 2 (Flavobacterium succinicans)
Procedure, shortened: as §1

[10] = test system: Hymenobacter 1 (Hymenobacter glaciei)
Procedure, shortened: as §1

[11] = test system: Microbacterium 1 (Microbacterium arborescens)
Procedure, shortened: as §1

[12] = test system: Neobacillus 1 (Neobacillus soli)
Procedure, shortened: as §1

[13] = test system: Oryzobacter 1 (Oryzobacter terrae)
Procedure, shortened: as §1

[14] = test system: Paenibacillus 1 (Paenibacillus castaneae)
Procedure, shortened: as §1

Measured: relative growth

CON(C)C(=O)Nc1ccc(Cl)c(Cl)c1
active: [6] 0.595
inactive: [1] 0.924 | [2] 0.996 | [3] 0.996 | [4] 0.869 | [5] 0.952 | [7] 0.929 | Community 10 1.03 | Community 4 0.943 | Community 6 0.995 | Community 7 1.01 | Community 8 1.07 | Community 9 1.03 | [8] 1.01 | [9] 0.923 | [10] 0.961 | [11] 1.05 | [12] 0.908 | [13] 1.04 | [14] 1

COP(=S)(OC)SCN1C(=O)c2ccccc2C1=O
inactive: [1] 1.02 | [2] 1.03 | [3] 1.01 | [4] 0.987 | [5] 0.962 | [6] 0.748 | [7] 1.09 | Community 10 1 | Community 4 1.02 | Community 6 1.03 | Community 7 1.04 | Community 8 1.02 | Community 9 1.04 | [8] 0.982 | [9] 0.975 | [10] 1.02 | [11] 0.992 | [12] 1.03 | [13] 0.954 | [14] 1.06

O=C(O)COc1ccc(Cl)cc1Cl
inactive: [1] 0.976 | [2] 0.999 | [3] 0.998 | [4] 0.944 | [5] 0.921 | [6] 0.958 | [7] 0.969 | Community 10 0.98 | Community 4 1.04 | Community 6 1.02 | Community 7 1.08 | Community 8 0.972 | Community 9 1.03 | [8] 0.966 | [9] 1.02 | [10] 1.07 | [11] 1.02 | [12] 1 | [13] 0.964 | [14] 1.01

COP(N)(=O)SC (centres undefined)
active: [6] 0.0085 | [7] 0.137 | Community 6 0.626 | Community 9 0.575 | [8] 0.117 | [14] 0.194
inactive: [1] 0.996 | [2] 1 | [3] 0.972 | [4] 1.14 | [5] 0.92 | Community 10 0.803 | Community 4 0.808 | Community 7 1.34 | Community 8 0.924 | [9] 0.952 | [10] 1.01 | [11] 0.992 | [12] 0.856 | [13] 1.03

CCCSP(=O)(OCC)Oc1ccc(Br)cc1Cl (centres undefined)
1.27: [13]
inactive: [1] 1.02 | [2] 1.02 | [3] 0.994 | [4] 1.12 | [5] 0.894 | [6] 0.745 | [7] 0.973 | Community 10 0.705 | Community 4 0.833 | Community 6 0.83 | Community 7 1.01 | Community 8 0.96 | Community 9 0.866 | [8] 1.01 | [9] 0.919 | [10] 0.98 | [11] 1.01 | [12] 0.965 | [14] 0.925

CC(C)CC(C)c1sccc1NC(=O)c1cn(C)nc1C(F)(F)F (centres undefined)
1.2: [13]
inactive: [1] 0.935 | [2] 0.946 | [3] 0.994 | [4] 0.855 | [5] 0.87 | [6] 0.885 | [7] 0.936 | Community 4 0.78 | Community 6 0.806 | Community 7 1.06 | Community 8 1.01 | Community 9 0.916 | [8] 1.02 | [9] 0.921 | [10] 0.945 | [11] 0.937 | [12] 0.924 | [14] 0.906

COP(=O)(NC(C)=O)SC (centres undefined)
inactive: [1] 1.02 | [2] 0.995 | [3] 0.998 | [4] 1.03 | [5] 0.984 | [6] 0.906 | [7] 1.05 | Community 10 0.781 | Community 4 1.01 | Community 6 0.892 | Community 7 0.831 | Community 8 0.99 | Community 9 1.03 | [8] 1.06 | [9] 0.982 | [10] 1 | [11] 1.01 | [12] 1.01 | [13] 1.04 | [14] 0.959

COCC(=O)N(c1c(C)cccc1C)[C@H](C)C(=O)OC
inactive: [1] 0.971 | [2] 1.01 | [3] 1.02 | [4] 1 | [5] 0.981 | [6] 1.03 | [7] 1.04 | Community 10 0.999 | Community 4 1.21 | Community 6 1.08 | Community 7 0.993 | Community 8 1.06 | Community 9 1.1 | [8] 1.05 | [9] 1.02 | [10] 1.08 | [11] 1.03 | [12] 1.01 | [13] 0.955 | [14] 1.05

N#Cc1nn(-c2c(Cl)cc(C(F)(F)F)cc2Cl)c(N)c1[S+]([O-])C(F)(F)F (centres undefined)
inactive: [1] 0.981 | [2] 0.935 | [3] 1 | [4] 1.01 | [5] 0.911 | [6] 0.914 | [7] 0.853 | Community 10 1.05 | Community 4 1.07 | Community 6 1.06 | Community 7 0.995 | Community 8 1.05 | Community 9 1.04 | [8] 0.977 | [9] 1.01 | [10] 1.05 | [11] 1 | [12] 0.993 | [13] 0.998 | [14] 1.02

CCN(CC)c1nc(C)cc(OP(=S)(OC)OC)n1
inactive: [1] 1 | [2] 0.982 | [3] 1.02 | [4] 1.04 | [5] 0.998 | [6] 0.924 | [7] 0.956 | Community 10 0.843 | Community 4 1.01 | Community 6 0.982 | Community 7 0.988 | Community 8 1.04 | Community 9 1.04 | [8] 1.05 | [9] 0.995 | [10] 1 | [11] 1.03 | [12] 1.03 | [13] 1.06 | [14] 1.02

CCOC(=O)OC1=C(c2cc(C)ccc2C)C(=O)N[C@]12CC[C@@H](OC)CC2
inactive: [1] 0.965 | [2] 0.981 | [3] 1.01 | [4] 1.03 | [5] 1.17 | [6] 1.03 | [7] 0.986 | Community 10 0.945 | Community 4 1.14 | Community 6 1.02 | Community 7 1.03 | Community 8 0.995 | Community 9 1.03 | [8] 1.08 | [9] 1.05 | [10] 0.987 | [11] 1.01 | [12] 1.09 | [13] 1.05 | [14] 1.01

CCc1nn(C)c(C(=O)NCc2ccc(Oc3ccc(C)cc3)cc2)c1Cl
inactive: [1] 1.03 | [2] 1.06 | [3] 1.05 | [4] 1.02 | [5] 1.04 | [6] 0.892 | [7] 1.02 | Community 10 0.804 | Community 4 0.865 | Community 6 0.897 | Community 7 1.02 | Community 8 1.03 | Community 9 0.885 | [8] 1 | [9] 1.04 | [10] 0.992 | [11] 1.02 | [12] 1.05 | [13] 0.988 | [14] 1

CC1COC(Cn2cncn2)(c2ccc(Oc3ccc(Cl)cc3)cc2Cl)O1 (centres undefined)
inactive: [1] 1.08 | [2] 1.03 | [3] 1.02 | [4] 1.04 | [5] 0.741 | Community 10 0.896 | Community 4 1.2 | Community 6 1.06 | Community 7 1.02 | Community 8 1.01 | Community 9 1.21 | [9] 0.988 | [10] 0.956 | [11] 0.936 | [12] 1.08 | [13] 1.16 | [14] 0.872
active: [6] 0.223 | [7] 0.348 | [8] 0.367

Nc1c([N+](=O)[O-])ccc(Oc2ccccc2)c1Cl
inactive: [1] 0.959 | [2] 0.953 | [3] 0.961 | [4] 0.972 | [5] 0.894 | [6] 0.826 | [7] 0.957 | Community 10 0.833 | Community 4 0.851 | Community 6 0.856 | Community 7 0.955 | Community 8 1.03 | Community 9 0.907 | [8] 0.864 | [9] 0.917 | [10] 1.09 | [11] 1.03 | [12] 0.913 | [13] 1.05 | [14] 0.843

O=C(NC(=O)c1c(F)cccc1F)Nc1ccc(Cl)cc1
inactive: [1] 1.01 | [2] 1.01 | [3] 0.986 | [4] 1.04 | [5] 0.955 | [6] 0.985 | [7] 1.09 | Community 10 0.795 | Community 4 0.924 | Community 6 0.996 | Community 7 0.985 | Community 8 1.06 | Community 9 1.05 | [8] 0.844 | [9] 0.949 | [10] 0.917 | [11] 1.03 | [12] 0.942 | [13] 1.04 | [14] 0.957

CC[C@H](C)C1O[C@]2(C=C[C@@H]1C)C[C@@H]1C[C@@H](C/C=C(\C)[C@@H](O[C@H]3C[C@H](OC)[C@@H](O[C@H]4C[C@H](OC)[C@H](NC)[C@H](C)O4)[C@H](C)O3)[C@@H](C)/C=C/C=C3\CO[C@@H]4[C@H](O)C(C)=C[C@@H](C(=O)O1)[C@]34O)O2 (some centres undefined)
active: [5] 0.108 | [6] 0.00328 | [7] 0.324 | Community 6 0.509 | Community 9 0.404 | [8] 0.0154 | [10] 0.356 | [13] 0.00218 | [14] 0.0061
inactive: [1] 1.08 | [2] 0.923 | [3] 0.979 | [4] 1.11 | Community 10 0.9 | Community 4 0.787 | Community 7 0.976 | Community 8 0.952 | [9] 0.832 | [11] 1.04 | [12] 0.894
